This is a sample that favours compounds with a hit; in the whole collection about 2.4% have one here.
Wnt bcat act: Wnt/beta-catenin pathway activators, primary screen, cell-based, plate reader, single point; hit rate 1.2% among 300,000; Wnt/beta-catenin reporter cell assay, activator; activation, % at 9.35 µM; in the data active = activation above about 30%, passing the limit was not always enough;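 note: 0% = neutral control wells and 100% = positive control wells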
NSD2 inh: NSD2 histone methyltransferase inhibitors, primary screen, biochemical, AlphaScreen, single concentration, set 2 | Histone-lysine N-methyltransferase NSD2 (Homo sapiens), O96028 | NSD2 peptide methylation, 120 min | inhibition, % at 12.5 µM | hit rate 0.54% among 310,000 | AID 743445, 2014
Target sequence (O96028 whole entry, looked up): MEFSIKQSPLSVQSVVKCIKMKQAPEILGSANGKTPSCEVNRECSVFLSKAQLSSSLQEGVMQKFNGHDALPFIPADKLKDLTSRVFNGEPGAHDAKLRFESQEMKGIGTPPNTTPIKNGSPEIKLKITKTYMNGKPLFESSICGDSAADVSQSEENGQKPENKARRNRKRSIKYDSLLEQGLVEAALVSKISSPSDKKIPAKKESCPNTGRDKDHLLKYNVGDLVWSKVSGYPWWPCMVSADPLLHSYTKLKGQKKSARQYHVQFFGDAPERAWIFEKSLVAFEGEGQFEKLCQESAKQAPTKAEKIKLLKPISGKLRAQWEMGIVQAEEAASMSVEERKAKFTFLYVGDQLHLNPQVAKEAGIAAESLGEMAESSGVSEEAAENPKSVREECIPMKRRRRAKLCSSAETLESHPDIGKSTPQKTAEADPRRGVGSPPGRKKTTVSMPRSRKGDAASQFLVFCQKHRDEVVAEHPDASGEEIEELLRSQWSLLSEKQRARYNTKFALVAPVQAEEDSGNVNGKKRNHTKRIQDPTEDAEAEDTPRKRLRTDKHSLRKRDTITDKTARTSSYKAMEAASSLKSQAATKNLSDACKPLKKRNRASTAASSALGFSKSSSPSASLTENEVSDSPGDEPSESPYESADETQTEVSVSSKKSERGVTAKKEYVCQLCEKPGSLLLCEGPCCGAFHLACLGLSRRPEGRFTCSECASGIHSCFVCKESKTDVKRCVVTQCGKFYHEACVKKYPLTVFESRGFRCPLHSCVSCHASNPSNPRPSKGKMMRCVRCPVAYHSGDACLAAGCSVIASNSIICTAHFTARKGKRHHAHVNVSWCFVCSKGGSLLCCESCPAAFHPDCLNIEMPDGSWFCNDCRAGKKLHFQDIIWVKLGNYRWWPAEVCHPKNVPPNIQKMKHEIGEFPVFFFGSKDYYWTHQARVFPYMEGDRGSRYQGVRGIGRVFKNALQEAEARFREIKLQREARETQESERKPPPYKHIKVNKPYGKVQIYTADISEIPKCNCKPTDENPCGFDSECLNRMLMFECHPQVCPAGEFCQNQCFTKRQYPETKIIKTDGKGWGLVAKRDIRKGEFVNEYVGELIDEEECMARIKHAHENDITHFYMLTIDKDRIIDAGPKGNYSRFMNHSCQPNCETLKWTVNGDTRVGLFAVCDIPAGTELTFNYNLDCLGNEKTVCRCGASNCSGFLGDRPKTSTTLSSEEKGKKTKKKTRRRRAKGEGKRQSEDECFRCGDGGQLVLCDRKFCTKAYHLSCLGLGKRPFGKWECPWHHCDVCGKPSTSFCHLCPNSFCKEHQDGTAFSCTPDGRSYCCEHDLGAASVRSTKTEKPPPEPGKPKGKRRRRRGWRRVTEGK
MITF TRPM1 HTS: activators of MITF-driven TRPM1 promoter reporter, primary screen, cell-based, SK-MEL-5, luciferase, single point | hit rate 0.75% among 300,000 | SK-MEL-5 TRPM1-promoter luciferase, 24 h; % of positive control, neutral wells = 0 | activation, % at 12.5 µM | AID 588334, 2011;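 active = mean activation of at least 80% with every replicate also reaching 80%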;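 note: 0% = neutral control wells and 100% = parthenolide positive control wells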
INS-1E GSIS act: GLuc luminescence reporter in INS-1E cells, primary screen for activators of glucose-dependent secretion of insulin. INS-1E GLuc reporter insulin secretion, 2-3 h. activation, % at 16.6 µM. hit rate 0.61% among 370,000. AID 743287, 2014;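 active = lowest replicate activation of at least 40%, so every replicate reaches that level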;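 note: 0% = median of neutral control wells and 100% = median of IBMX positive control wells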
miR122 inh: miR-122 Renilla sensor signal increase in Huh7, primary screen, miR-122 inhibitor project, cell-based, single point, plate reader; Huh7 miR-122 Renilla luciferase sensor, 48 h; neutral wells = 0, positive control = 100; activation (reporter increase), % at 12.5 µM; hit rate 0.3% among 340,000;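 active = mean replicate activation score at least 90 and every replicate individually at or above 90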;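 note: higher luciferase means less miR-122 activity so hits act as miR-122 inhibitors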
DYRK1A inh: rat Dyrk1A kinase inhibitors, primary screen, biochemical, single point, plate reader. Dual specificity tyrosine-phosphorylation-regulated kinase 1A (Rattus norvegicus), Q63470. ADP-Glo luminescence, NFATc1 peptide. inhibition, % at 12.5 µM. hit rate 0.43% among 310,000;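 note: plate controls were vehicle with enzyme for no effect and no enzyme for full effect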
* hit, by the source's call; · = no result shown; [ ] = another dose, or the depositor's remark. Cut-off read from the data, not from the text of the source, unless noted: active = inhibition above about 50%; inactive = the rest.

SMILES | Wnt bcat act | NSD2 inh | MITF TRPM1 HTS | INS-1E GSIS act | miR122 inh | DYRK1A inh
CC(C)C#Cc1cnc2c(c1)C(=O)N([C@H](C)CO)C[C@@H](C)[C@H](CN(C)C(=O)c1cccnc1)O2 | · | · | · | -4 | 8[16.7 µM] | ·
CCCNC(=O)C[C@@H]1C[C@@H]2c3cc(NC(=O)c4ccc5c(c4)OCO5)ccc3O[C@@H]2[C@H](CO)O1 | · | · | · | -2 | -2[16.7 µM] | ·
O=C(Nc1ccc(S(=O)(=O)NCCc2ccccc2)cc1)c1ccc(Br)o1 | · | 0 | · | · | 201* | -4
Cc1cc(C)nc(NC(=O)c2ccc(Cl)cc2Cl)n1 | 1 | 0 | -17 | 68* | -2 | ·
CCN1[C@H](C(=O)OC)[C@@H](CO)[C@@H]2Cn3c(ccc(-c4cccc(OC)c4)c3=O)[C@@H]21 | · | · | · | 12 | -6[16.7 µM] | ·
C[C@@H]1CN([C@H](C)CO)C(=O)c2cc(NC(=O)c3ccncc3)ccc2O[C@H]1CN(C)S(=O)(=O)c1ccc(Cl)cc1 | · | · | · | 2 | 4[16.7 µM] | ·
C[C@H]1CN([C@@H](C)CO)C(=O)c2cc(NS(=O)(=O)c3cn(C)cn3)ccc2O[C@@H]1CN(C)S(=O)(=O)c1ccc(Cl)cc1 | · | · | · | 14 | -1[16.7 µM] | ·
CC1CCc2sc(C(=O)NC(C)C3CCCO3)cc2C1 (centres undefined) | 2 | 0 | 30 | -1 | 1 | ·
COC(=O)c1sc(-c2ccc(C(C)(C)C)cc2)cc1NC(=O)c1ccccc1C(=O)O | 46* | 35 | · | -4 | · | ·
C[C@@H]1CN([C@@H](C)CO)C(=O)c2cc(NC(=O)CCCN(C)C)ccc2O[C@@H]1CN(C)CC1CCCCC1 | · | · | · | 10 | · | ·
O=C1c2ccccc2C(=O)N1CCC#Cc1ccc2cc(CCO)oc(=O)c2c1 | 1 | · | 6 | 26 | -2 | 10
CCOC(=O)/C(C#N)=C\c1cc(C)n(-c2ccccc2)c1C | 12 | -3 | · | · | 5 | 2
CC(=O)Nc1ccc2nc(NC(=O)COc3ccccc3Cl)sc2c1 | 10 | 0 | 89* | -1 | -3 | ·
O=C(Nc1cccnc1)c1cc(-c2cccs2)on1 | · | 3 | 12 | -7 | -3 | 3
COC(=O)C[C@@H]1C[C@@H]2c3cc(NC(=O)Nc4ccc(C(F)(F)F)cc4)ccc3O[C@@H]2[C@H](CO)O1 | · | · | · | 11 | -1[16.7 µM] | ·
CO[C@@H]1CN(C)C(=O)c2cc(NC(=O)c3ccccc3F)ccc2OC[C@@H](C)N(CC2CC2)C[C@@H]1C | · | · | · | 7 | · | ·
CN(/N=C/c1ccc2c(c1)OCO2)c1ccccc1 | · | 1 | 118* | -3 | 0 | -4
C[C@@H]1CN([C@H](C)CO)C(=O)c2cc(NC(=O)NC3CCCCC3)ccc2O[C@H]1CN(C)S(=O)(=O)c1cn(C)cn1 | · | · | · | 6 | -2[16.7 µM] | ·
Cc1ccc(NC(=O)CCCNC(=O)c2ccc(Cl)cc2)nc1 | 7 | 0 | 44 | 8 | -6 | 7
CC(C)c1nnc(NC(=O)c2ccc3ccccc3c2)s1 | 29 | -2 | 54 | -4 | -5 | 0
Cc1noc(C)c1NC(=O)N(C)C[C@@H]1OCCCC[C@@H](C)Oc2ccc(NS(=O)(=O)c3c(C)noc3C)cc2C(=O)N([C@H](C)CO)C[C@@H]1C | · | · | · | 16 | 10[16.7 µM] | ·
C=CCn1c(SCC(=O)N2CCOCC2)nc2c([nH]c3ccccc32)c1=O | 11 | 3 | -12 | 43* | 6 | 1
Cc1ccc(S(=O)(=O)N(C)C[C@@H]2Oc3c(NC(=O)C4CCOCC4)cccc3C(=O)N([C@@H](C)CO)C[C@H]2C)cc1 | · | · | · | 7 | -14[16.7 µM] | ·
O=C(C1CCCC1)N1CC[C@@H]2[C@H](CO)Nc3ccc(C#Cc4ccc(F)cc4)cc3[C@@H]21 | · | · | · | -4 | · | ·
CCCCn1c(=O)[nH]c(=O)c2c1nc(-c1ccc([N+](=O)[O-])cc1)n2CC | 1 | 7 | -1 | 191* | · | -7
SMILES | Wnt bcat act | NSD2 inh | MITF TRPM1 HTS | INS-1E GSIS act | miR122 inh | DYRK1A inh
Cc1cc(C(=O)COc2cccc([N+](=O)[O-])c2)c(C)n1C1CC1 | -2 | 0 | 105* | · | -13 | 2
C[C@@H]1CN([C@H](C)CO)C(=O)c2cc(NC(=O)c3ccncc3)ccc2O[C@@H](C)CCCCO[C@H]1CN(C)C(=O)c1ccccc1 | · | · | · | 6 | -3[16.7 µM] | ·
Cc1cc(/C=C2/SC(=O)N(CC(=O)N3CCOCC3)C2=O)c(C)n1-c1ccccc1F | -2 | -1 | 19 | 52* | · | ·
Cc1ccc(Nc2nc(C(=O)NCc3ccco3)cs2)cc1 | · | 1 | 16 | · | 162* | 4
CC(CN(C)Cc1ccccc1)OC(=O)c1ccccc1F (centres undefined) | -3 | 3 | -2 | 49* | 3 | 1
COCC(=O)Nc1ccc2c(c1)C(=O)N(C)[C@H]1CC[C@H](CC(=O)Nc3ccc(F)cc3)O[C@@H]1CO2 | · | · | · | 9 | -10[16.7 µM] | ·
Cc1cc(NCCCN2CCOCC2)n2ncc(-c3ccc(Cl)cc3)c2n1 | 19 | -2 | 13 | · | 18 | -1
O=C(Nc1nnc(-c2ccc(F)cc2)s1)c1ccco1 | 15 | -3 | 106* | 7 | · | -9
O=S(=O)(NCCOCC(F)(F)C(F)F)c1ccc2oc3ccccc3c2c1 | · | -1 | -5 | · | 107* | 0
O=C(NCC1CCCCC1)[C@@H]1N[C@@H]2c3ccc(C4=CCCCC4)c(=O)n3C[C@@H]2[C@H]1CO | · | · | · | -1 | -2[16.7 µM] | ·
Cc1ccc(S(=O)(=O)N(C)C[C@H]2Oc3ccc(NS(C)(=O)=O)cc3C(=O)N([C@@H](C)CO)C[C@@H]2C)cc1 | · | · | · | 28 | -1[16.7 µM] | ·
CCOC(=O)c1ccc(-n2ccnc2)c(NC(=O)c2ccc(C(C)(C)C)cc2)c1 | 15 | -2 | -17 | 25 | -6 | -3
O=c1c2cc(-c3ccccc3)sc2ncn1-n1cccc1 | 27 | · | 85* | · | -3 | 2
CC(=O)c1ccc(OCC(=O)N(C2CCCCC2)C2CCS(=O)(=O)C2)cc1 (centres undefined) | 0 | 2 | 4 | 54* | · | -4
CC(C)CCOC(=O)C1C(c2ccccc2)C(C(=O)O)C1c1ccccc1 (centres undefined) | 43* | 2 | 6 | · | -4 | -1
COc1ccc(C)cc1S(=O)(=O)Nc1cccc(C)c1 | -1 | -2 | 1 | 11 | · | 4
Cc1ccc(NC(=O)c2ccc(CSc3nnnn3C)cc2)cc1 | · | -2 | 97* | · | · | 2
Cc1ccc(-n2nc(-c3ccccc3)cc2Nc2ccccc2N)cc1 | -7 | 1 | 11 | 15 | · | -3
Nc1ccccc1SC(CC(=O)c1ccccc1)c1cccc([N+](=O)[O-])c1 (centres undefined) | -21 | 0 | · | -17 | -1 | ·
O=C(CSc1nnc(-c2ccc(O)cc2)o1)Nc1cccc(O)c1 | 34* | 0 | 66 | -2 | 2 | 7
CCS(=O)(=O)Nc1ccc(-c2cc(-c3ccccc3)c3cc(C)ccc3n2)cc1 | -2 | 0 | 5 | 110* | · | 2
CCCCc1ccc(NC(=O)CSc2nc(=O)n(CCN(C)C)c3c2CCC3)cc1 | -4 | -2 | -20 | -17 | -3 | 1
Cc1[nH]n(C(N)=S)c(=O)c1N=Nc1ccc(Br)cc1 | 40* | -1 | 41 | -29 | · | 2
